Source: the supplement of paper PMC6555819

How the values were obtained:
Test in all cases: PBM binding z-score (relative to random genomic background probes); higher = stronger binding; sequences stand for … in GC…GCGATTGACAGCGTAGAATGAAGG
[1] = test system: PPARg:RXRa DBDmut IVT, anti-RXR (DBD mutation: RXRa K156A/R161A, NR concentration 270 nM, RXRa partner concentration 90 nM)
How it was run: (§1)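 Ligand-free nuclear receptor dimers were bound for 1 h to custom Agilent 4×180K protein-binding microarrays. Detection used antibodies against each partner (one per run). Binding z-scores rest on regression-normalized fluorescence, with random background probes as the reference.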

[2] = test system: PPARg:RXRa IVT, anti-PPARg (NR concentration 270 nM, RXRa partner concentration 90 nM)
How it was run: as §1

[3] = test system: PPARg DBDmut:RXRa IVT, anti-PPARg (DBD mutation: PPARg1 K132A/R137A, NR concentration 270 nM, RXRa partner concentration 90 nM)
How it was run: as §1

[4] = test system: PPARg DBDmut IVT, anti-PPARg (DBD mutation: PPARg1 K132A/R137A, NR concentration 270 nM)
How it was run: as §1

[5] = test system: PPARg homodimer (NR concentration 180 nM)
How it was run: as §1

[6] = test system: PXR:RXRa (NR concentration 270 nM, RXRa partner concentration 90 nM)
How it was run: as §1

[7] = test system: PXR homodimer (NR concentration 270 nM)
How it was run: as §1

[8] = test system: RARa:RXR (NR concentration 270 nM, RXRa partner concentration 90 nM)
How it was run: as §1

[9] = test system: RARa homodimer (NR concentration 270 nM)
How it was run: as §1

[10] = test system: RARb:RXRa (NR concentration 270 nM, RXRa partner concentration 90 nM)
How it was run: as §1

[11] = test system: RARb homodimer (NR concentration 270 nM)
How it was run: as §1

[12] = test system: RARg:RXRa (NR concentration 270 nM, RXRa partner concentration 90 nM)
How it was run: as §1

[13] = test system: RARg homodimer (NR concentration 270 nM)
How it was run: as §1

[14] = test system: RXRa DBDmut IVT, anti-RXR (DBD mutation: RXRa K156A/R161A, NR concentration 90 nM)
How it was run: as §1

[15] = test system: RXRa homodimer (NR concentration 180 nM)
How it was run: as §1

[16] = test system: THRa:RXRa (NR concentration 90 nM, RXRa partner concentration 90 nM)
How it was run: as §1

[17] = test system: THRa homodimer (NR concentration 90 nM)
How it was run: as §1

[18] = test system: VDR homodimer (NR concentration 270 nM)
How it was run: as §1

Row | Sequence | PBM binding z-score [1] | PBM binding z-score [2] | PBM binding z-score [3] | PBM binding z-score [4] | PBM binding z-score [5] | PBM binding z-score [6] | PBM binding z-score [7] | PBM binding z-score [8] | PBM binding z-score [9] | PBM binding z-score [10] | PBM binding z-score [11] | PBM binding z-score [12] | PBM binding z-score [13] | PBM binding z-score [14] | PBM binding z-score [15] | PBM binding z-score [16] | PBM binding z-score [17] | PBM binding z-score [18]
1 | TATACAGGGTCACAGGCCAGAGTACGAATGTCGA | 2.88 | 5.43 | 2.95 | 3.73 | 3.45 | 4.32 | 0.522 | 5.21 | 1.31 | 4.8 | 3.83 | 5.96 | 5.41 | 2.61 | 6.79 | 3.92 | 1.94 | 2.51
2 | AGAATGAGGTTATACGTATATCAGGGAAGAAAGT | 2.88 | 2.25 | 1.21 | 1.56 | 1.21 | 1.45 | 0.473 | 1.92 | 0.666 | 1.44 | 0.94 | 1.77 | 1.35 | 1.42 | 2.34 | 2.5 | 0.645 | 0.832
3 | TCTTGTAGATCAAAGGTTAAGATAGCCGAAGCCT | 2.14 | 4.36 | 0.743 | 0.848 | 2.49 | 2.29 | -0.253 | 3.37 | 0.787 | 1.98 | 1.61 | 2.19 | 1.11 | 0.675 | 3.56 | 1.38 | -0.548 | 0.153
4 | CCTACTGGGCCAAAAAGGTCATTGAAGCCGATAA | 3.62 | 3.97 | -0.352 | -0.851 | 3.29 | 4.73 | 3.09 | 5.39 | 1.5 | 4.06 | 4.33 | 4.98 | 4.29 | 0.615 | 5.31 | 3.08 | 0.418 | 2.58
5 | TCAGCTAGGTCAGTTGGTCAGCTAACGAGCTGCC | 2.84 | 2.65 | -0.243 | 0.225 | -0.166 | 0.0327 | -1.06 | 0.304 | -0.936 | 3.31 | 2.61 | 2.79 | 3.45 | 0.986 | 0.749 | 0.928 | -0.339 | -0.91
6 | AATACAGGGTCATAGTAGGCCAGAGTACGCACAG | 2.62 | 4.56 | 1.47 | 2.3 | 2.67 | 4.36 | 0.689 | 4.7 | 0.787 | 4.05 | 3.26 | 4.92 | 4.13 | 3.36 | 5.63 | 4.23 | 1.41 | 3.6
7 | TTACCAAGGTGAGCTGGGGTCGTTGATCCAACTC | 0.928 | 2.07 | -0.594 | -0.348 | 0.0514 | 4.52 | 0.268 | 2.72 | -0.868 | 1.55 | 1.42 | 1.31 | 0.493 | -0.222 | 2.1 | 4.38 | 1.23 | 1.84
